# Laboratory results from PubChem BioAssay AID1347423 (Functional Genomics Laboratory (NCATS/FGL), 2020).
# The whole screen tested about 52,000 sequences, of which about 210 (0.4%) were called active.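 The calls were made as follows: active = gene whose silencing raises cell survival under the drug, median off-target-corrected z-score across its silencing RNAs 2 or more; inactive = the rest.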 Shown is part of a subset that was picked to be rich in actives.
# Assay: Resistance to Poly (ADP-Ribose) Polymerase inhibitor: Gene Identification via Genome-wide siRNA Screen
# Details: mouse BRCA2 R2336H ES cells, olaparib, CellTiter-Glo viability; active compounds read high
# Summary of the method: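 Mouse BRCA2 R2336H ES cells were reverse-transfected with siRNA (20 nM final), treated at 48 h with 500 nM olaparib, and read by CellTiter-Glo after 72 h. Scores: MAD-based z per siRNA, median per gene, seed off-target correction.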
row,Sequence,z-score
1,GGGAAAUCAGUUUUACAAATT against Chl1,2.76 (active)
2,GGAGAUGCCCAAUGUUUUCTT against Ehd1,-0.27 (inactive)
3,GGAUUGUGCUGUGAAACAUTT against Pilrb,-1.98 (inactive)
4,GGGAGCUCCAUUUAAAUUATT against A230103N10Rik,0.137 (inactive)
5,GGAAAUAUGAUCCAUCCUGTT against Zfp282,1.65 (inactive)
6,GGAUGAAAUUAACUCUGAATT against Adprt1,2.49 (active)
7,GAAUCUAAAGAUGAACACCTT against 0610009B22Rik,-0.48 (inactive)
8,GGAGAGCUGGAACAAUAGCTT against Bcl2l2,2.66 (active)
9,GGAAAAGGAGGUGGUACUGTT against Agc1,0.55 (inactive)
10,GGGACCCUUCUACAAAAACTT against Pias3,2.3 (active)
11,GGAAAGAAUAUGAGAAUGCTT against Reck,2.07 (inactive)
12,GGAUCUUGAAGACCAAAAATT against 9030409G11Rik,-0.527 (inactive)
13,GGAGAAGAAGAAAAGAACATT against Pom121,-3.12 (inactive)
14,GGUGAUGUCUCGGUACCCATT against Mvk,-0.664 (inactive)
15,CCUAUAUGCGCUAUUUGAATT against 4732465J09Rik,0.557 (inactive)
16,GGCACAAAGGCAGUUAUUCTT against 1110049G11Rik,0.847 (inactive)
17,CGAUGAUUCCAAGUUUGGCTT against Pinx1,-0.772 (inactive)
18,GCCCAAACUCAAGCAAGUCTT against Trpm3,-2.79 (inactive)
19,GCCCAUAACAAAACAUCUATT against Mcpt5,1.1 (inactive)
20,CCACGUGUUUGCAUUCAAATT against Gdd1,0.222 (inactive)
21,GGAAGAGAUGGAAUUAUUGTT against Sh3bp5,-0.737 (inactive)
22,CCAUAGCACUAAAUCAGAUTT against 4933421G18Rik,0.387 (inactive)
23,GGCCCACCUAUUUCAUCUCTT against Actl7b,0.808 (inactive)
24,CCAAGGGAAGAUUCAAAUUTT against D930031B21Rik,-1.19 (inactive)
25,CCAAGUAUUUCACAAACCGTT against Slc29a1,1.5 (inactive)
26,GGAAGCUGGUUCCUGUUUUTT against Bid3,2.66 (active)
27,GGAGCUCAGAUGCAAUGAGTT against Zfp393,-0.714 (inactive)

row,Sequence,z-score
1,GUCCAUCAGCAGCUCAAUGTT against Ifna5,-0.126 (inactive)
2,GGAACUGAUAACCAGCCAGTT against 1700029B21Rik,-0.44 (inactive)
3,CGAGGUGACCUACAAGAUUTT against AI481750,0.982 (inactive)
4,GGAACAUUACAAAAGCUCUTT against Slfn1,-0.715 (inactive)
5,GGCUAUGCAGCAUAUUAUATT against Ndufa1,-0.819 (inactive)
6,CCUUGAAAUACUGAGUGACTT against AU067695,1.17 (inactive)
7,CGGUGAAAAACCUAUGUAUTT against 1700028P14Rik,0.894 (inactive)
8,GGAGGUGUUGAACAAGUGCTT against 1700008P20Rik,-1.32 (inactive)
9,GCAGGUUAAGUAGCUGACATT against Dnclic2,-1.28 (inactive)
10,GGGAAUCGGCCUGAAGAAATT against Arl6ip5,-0.707 (inactive)
11,GCUUCCUCUACAUCCUGCUTT against Kcnk15,2.57 (active)
12,GCCGACUGGUUAAAUACAUTT against Nme3,-0.45 (inactive)
13,CCAUCUUGGGUUCUGGUCATT against BC057627,-0.312 (active)
14,GGCUACGAAACCAGAAGAUTT against Shd,0.117 (inactive)
15,CCAUUACACAAAGUUUUGCTT against Stard6,0.874 (inactive)
16,GGUGAUCAAUCCUCUAAUATT against Cri2,3.03 (inactive)
17,GGUUUGAGCUCUUUAUUUUTT against Cyp2j13,0.00818 (inactive)
18,GCUUCACAAGCAGUGUACUTT against Slc37a1,1.96 (active)
19,CCACCAUCAAAUAUAACUATT against 9930021J03Rik,0.126 (inactive)
20,GCCUUAAGUGGAUUUAGGATT against Hist1h2ae,1.22 (inactive)
21,CUAGUAGGGUCAGAAUUUUTT against Olfr329,2.11 (inactive)
22,GGAUUCUGCCUGAUCAAUGTT against 1110008F13Rik,-1.08 (inactive)
23,GCAUGCAUGAUGGAUCUUCTT against Gabrb1,-2 (inactive)
24,UCUCCUUCCUAACUUCAACTT against E030010A14,0.4 (inactive)
25,GGGAAGUCACUGAAGCCUGTT against Akr7a5,-0.538 (inactive)
26,CGAUGUACUGUCUCUUUUGTT against Ywhaz,1.53 (inactive)
27,GCAUUCAAGCAACCACGAATT against Ptdss1,-0.153 (inactive)

row,Sequence,z-score
1,CCCUCUUUAUCGUCUGUGATT against Gpha2,-0.468 (inactive)
2,GCAAGUAUACACCUCUCAATT against Slc6a12,2.24 (active)
3,CCAAAUUCAUUCUAGCUCGTT against Copeb,0.474 (inactive)
4,CAAUAACAGCGAAACAUCCTT against Scn4b,2.18 (inactive)
5,GCUAAAAGGUAAGUACUUCTT against AB041803,0.00857 (inactive)
6,GGCAGUAGUGUUAACGGUGTT against Chrnb2,2.38 (active)
7,GGUUAAAGAAGCCAUGAAATT against Olfr480,1.26 (inactive)
8,GGGCACCUAUUCAGAUACCTT against Mtap2,0.64 (inactive)
9,GGAAAUGUGACCACAAAGATT against Tas2r120,-0.347 (inactive)
10,GCUGAGGGUUGAUUAGUGGTT against H2-Bl,-1.2 (inactive)
11,GUUUUCUUGAGACAGUUAATT against 1810008A14Rik,-0.106 (inactive)
12,GGGUUCCUCCUUUCACAGATT against Ppia,-0.754 (inactive)
13,CCAUGUCCAAUGAGGACUUTT against Htr1b,1.74 (active)
14,CCUCAAGAGAGCUACCGCATT against 1700018C11Rik,0.313 (inactive)
15,GGCAUUCAAAAGGUAAAAUTT against Grid2,2.35 (active)
16,GGAAGACCGUACUAUGUUUTT against Gtl2,-2.38 (inactive)
17,GCACCAUGUCAGGAAGUGUTT against B230315M08Rik,3.45 (active)
18,GCCCGCUCUCGGAUUUUGATT against Htr1b,2.87 (active)
19,GGUGUCUUAAAGCUGAAAUTT against E2f5,2.8 (inactive)
20,GGCCUUGAGGCUAUUCAUGTT against Stk16,0.0229 (inactive)
21,GGUUCUGAAGAUGGAGGUUTT against Ttbk1,-1.25 (inactive)
22,GGGAGAAGAAAUGGUUUAATT against B230315M08Rik,1.54 (active)
23,GGAGGAGAGGUACAAACGGTT against Cxxc1,-1.2 (inactive)
24,GGAGAAGAAGCAGAGAGAATT against C530028I08Rik,-0.263 (inactive)
25,CCAGAUUGGUGAUGGUAGUTT against LOC432637,0.502 (inactive)
26,GCCUAGACCAGAGAAAGGUTT against AW555464,0.139 (inactive)
27,GGCUCCACCAAAGCCUGUUTT against 2310066N05Rik,-2.31 (inactive)

row,Sequence,z-score
1,GGUACUGGAGAAAGUCAAGTT against Pik4cb,0.097 (inactive)
2,GGGUGAAAAGCAUUUCUGUTT against MGI:1923902,1.38 (inactive)
3,GGACUAUCAGGACCUUUUUTT against Dnajb3,-1.77 (inactive)
4,CGAACAGUCUGUAUGGCGATT against Jak1,3.46 (active)
5,GCUCCUAGGAACUUGGUUATT against Pacsin2,2.36 (active)
6,GCAAUGUCGCCAAACGUAATT against Zfpn1a1,-0.213 (inactive)
7,GGCUAGCUAACUAUCUCUGTT against 9230105I15Rik,0.89 (inactive)
8,GCUGAAAAUACAAUCUCUGTT against Capn3,2.18 (inactive)
9,GGAAGAGGUUGAGAUCCAATT against Pogk,0.561 (inactive)
10,GGCCAAGCUGAUCAAUAUATT against Oprd1,-0.0592 (inactive)
11,CCGACGUGCAUGGAGAAAATT against 1700030J22Rik,-1.71 (inactive)
12,GCGGCAUAUGCCUACUCUUTT against Slc6a12,-1.46 (active)
13,GUCACUUGGCUUCCAUUGATT against Olfr510,1.19 (active)
14,GCACACCCAAUGCUCUAAGTT against Mare,0.284 (inactive)
15,CCUAGAUUGAAAAUUGUCATT against 1700049G17Rik,-0.329 (inactive)
16,CGAUAAACUGGAUACCACUTT against A430083B19Rik,-0.3 (inactive)
17,CCUUCAAUUUCAGUUCAGATT against Olfr1388,0.422 (inactive)
18,GCUCUCAUUAGCAUUAUCGTT against Gria1,-0.366 (active)
19,GGCCAAUGAUGAUAACAAATT against Catnd2,0.564 (inactive)
20,CCUGAAAAAAUUUAUCGCCTT against Rnf3,-0.169 (inactive)
21,GCUCUCACACCCUUAUGUATT against Sdfr1,-1.45 (inactive)
22,CGUCUCUGCUGAGAACAUGTT against Kcnk15,2.15 (active)
23,GGUCGGUGUUUUAUCUGCUTT against BC019537,-1.19 (inactive)
24,GGUCACUGUUUCCCUAGACTT against Prss33,-0.494 (active)
